# Measurements from ChEMBL document CHEMBL3988442, “University of Dundee, Small-Polar-MMV Screening Library” (2021).
# The campaign covered roughly 38,000 compounds. About 1,200 (3.2%) showed an effect of 50% or more. The median lay at about -58%. The full list was thinned out, with strong results kept by preference.
# Test system: Plasmodium falciparum
# Experiment: Calibr Malaria Delayed Death Assay SOP
# Format: functional, organism-based
# Set-up: scale not given: in the data most compounds retested in dose-response had high values
# Settings: concentration 4.99e-06 (unit not given; other assays of the set use mol/L)
row,Compound,Percent Effect [%]
1,O=C(CC(SC1CCCCC1)C(=O)O)c1ccc(Br)cc1 (stereo unspecified),-115.9
2,Cc1cc(NCC2CC(=O)Nc3ccccc32)nc(C)n1 (stereo unspecified),-157
3,Cc1ccc(CN2CCC3(CC2)C(=O)NCCN3CC2CC2)o1,-112.7
4,Cc1noc(C)c1CN1CCCC1C(=O)OCc1ccccc1 (stereo unspecified),-68.08
5,CCOCC1CCN(C(=O)Nc2ccc3c(c2)CCCO3)C1 (stereo unspecified),-56.87
6,Cc1cnn(CC2CCCN2Cc2nc3ccccc3nc2C)c1 (stereo unspecified),-94.42
7,Cc1nc(C2CCNCC2)cc(N(C)Cc2cc3cc(F)ccc3[nH]2)n1,75.18
8,Cc1cc(CNC(=O)NCc2ccccc2N2CCOCC2)no1,-32.16
9,O=C(c1scc2c1OCCO2)N1CCOC(CCc2ccccc2)C1 (stereo unspecified),88.31
10,O=C(O)c1ccc(CNC(=O)C2CCN(Cc3ccco3)CC2)s1,-25.63
11,CN(C)[C@@H]1CCN(C(=O)c2ccccn2)[C@H]1Cc1ccncc1,-71
12,Cc1noc(C)c1CNC1CCN(c2ccccc2OC(F)F)C1 (stereo unspecified),63.44
13,CC[C@H]1CN2CC[C@H]1C[C@@H]2CNC(=O)Nc1cc(OC)cc(OC)c1,63.7
14,COc1ccc(F)c(CN2CCCC(O)(CNCc3ccon3)C2=O)c1 (stereo unspecified),-23.9
15,Cc1cnn(CCC(=O)N2CCCN(c3ccccc3C#N)CC2)c1,-36.97
16,CCN(C)C[C@@H]1CN(Cc2cccc(O)c2)C[C@@H]1CO,-20.19
17,COCC(=O)Nc1ccc2c(c1)C1(CCOCC1)CN2CCF.O=C(O)C(F)(F)F,-73.75
18,CCOc1ccc(S(=O)(=O)N(CCOC)Cc2ccncc2)cc1F,-28.24
19,Cc1ccc(S(=O)(=O)NCCCN2CCC(O)CC2)cc1Cl,19.72
20,CCCN1CCC(c2nc3ccc(-c4cccc(F)c4)cn3n2)CC1.O=C(O)C(F)(F)F,31.95
21,O=C(NCc1ccco1)[C@H]1CC[C@@H]2[C@@H](CCN2Cc2cccnc2)O1.O=C(O)C(F)(F)F.O=C(O)C(F)(F)F,-37.9
22,CCOc1ccc(NC(C)C(=O)Nc2cc(C)no2)cc1 (stereo unspecified),-61.09
23,COc1c(CNCCc2c[nH]c3ccccc23)c(C)nn1C,-66.3
24,Fc1cnc(N2CC3(CCN(Cc4ccsc4)C3)C2)nc1.O=C(O)C(F)(F)F,-1.441

row,Compound,Percent Effect [%]
1,Cn1ncc2c(NC3CCCN(C(=O)C4CC4)C3)nc(C(C)(C)C)nc21 (stereo unspecified),-80.8
2,COc1cc(-c2n[nH]c(CCN)n2)cc(OC)c1OC,-46.27
3,Cc1cccc(CS(=O)(=O)NCC(O)Cc2ccccc2)c1 (stereo unspecified),-12.6
4,CCC(C)NC(=O)NCCC(=O)N1CCN(c2ccccn2)CC1 (stereo unspecified),-19.73
5,Nc1nc2c(c(NC(=O)Nc3cccc(Cl)c3)n1)CCCC2,-1.173
6,Cc1cccc(CN2CC[C@@H]3[C@@H](CO[C@H]3CNc3ncccn3)C2)n1.O=C(O)C(F)(F)F.O=C(O)C(F)(F)F.O=C(O)C(F)(F)F,-54.04
7,COc1cccc(CN2C[C@@H]3COC[C@]3(COCc3ccccn3)C2)c1.O=C(O)C(F)(F)F.O=C(O)C(F)(F)F,58.94
8,Cc1nc(C2CCN(C)CC2)cc(N2CCOc3ccc(Cl)cc3C2)n1,69.39
9,CC(C)c1ccc(NS(=O)(=O)CC2=NC(=O)n3cccc3C2=O)cc1,-194.3
10,CN1CC(NC(=O)Nc2cnn(-c3ccccc3Cl)c2)CCC1=O (stereo unspecified),-125.7
11,CCc1cccc2cc(CNCCCN3CCOCC3)c(=O)[nH]c12,-14.92
12,CN1C(Cn2cccn2)C[C@@H]2CN(C(=O)c3cccc(C#N)c3)CC[C@@H]21.O=C(O)C(F)(F)F.O=C(O)C(F)(F)F (stereo partly specified),-96.07
13,Cc1cc(C)cc(CN2CCC3(CC2)CC(Nc2ncccn2)CO3)c1.O=C(O)C(F)(F)F (stereo unspecified),60.22
14,COc1ccc(O[C@H]2COCCN(Cc3c[nH]c4ccccc34)C2)cc1,-21.41
15,Cc1ccc(-c2ccc(C3CNCCO3)nc2)cc1.Cl (stereo unspecified),82.68
16,COc1ccc(C2CCN(Cc3cscn3)CC2)cc1,-93.29
17,c1csc(N2CCN(Cc3cc4n(n3)CCNC4)CC2)n1,-68.56
18,CN1CCN(c2ccccc2NC(=O)c2ccco2)CC1,31.7
19,Cc1ncc(CNC(=O)CCc2ccccc2F)c(C2CCCN2C)n1 (stereo unspecified),-31.11
20,CCOc1cc(CN(C)CCCO)ccc1OC(F)F,-85.19
21,CCOc1cc(C(=O)N2CCCC(c3noc(C(C)C)n3)C2)ccn1 (stereo unspecified),-128.3
22,O=C(NC[C@@H]1CCCO1)c1cccnc1N1CCCC1c1ccccn1 (stereo partly specified),-159.2
23,CC(Oc1ccc2c(c1)OCO2)C(=O)Nc1ccon1 (stereo unspecified),-56.4
24,NC1CCCN(Cc2cccc(C(F)(F)F)c2)C1=O (stereo unspecified),-34.65

row,Compound,Percent Effect [%]
1,O=C(O)C(F)(F)F.O=C(O)C(F)(F)F.O=C(c1c[nH]cn1)N1CCC(F)(F)C2(CCN(c3ccccn3)C2)C1 (stereo unspecified),-115.9
2,COC1CCN(C(=O)Nc2ccccc2)CC(=O)N(C)c2ccccc21 (stereo unspecified),-65.05
3,Cc1cc(CN2CCN(c3ccc4nncn4n3)CC2)no1,-4.981
4,Cc1cc(C)n(CC2CCCN2CC(=O)N(C)CCC#N)n1 (stereo unspecified),-49.25
5,NC1CCCc2nc(-c3ccccc3)ncc21 (stereo unspecified),-87.16
6,CCCNC(=O)CNc1ccccc1OCCC(=O)OC,-87.74
7,Cc1nn(CC(=O)O)c(C)c1NS(=O)(=O)c1cc2ccccc2s1,-90.75
8,Cc1cc(C2CCCN(CC(=O)N3CCc4ccccc43)C2)n[nH]1 (stereo unspecified),-86.51
9,CCN(CC)S(=O)(=O)CC(=O)N1CCc2ccc(F)cc21,-118.6
10,O=C(NCCn1cccc1)C(c1ccccc1)N1CCCC1 (stereo unspecified),54.29
11,COCc1cc(O)nc(C2CCCN(Cc3cccc(OC)c3)C2)n1 (stereo unspecified),-102.5
12,Cc1cccc(CN2CCCC3(CCN(CC4CCCO4)CC3)C2)n1.O=C(O)C(F)(F)F.O=C(O)C(F)(F)F (stereo unspecified),42.53
13,CCn1ncc(Cl)c1CN(C)C(=O)CCn1ncc(Br)c1C,-15.28
14,Cc1ccc(OCCN(C)C2CCOC2=O)cc1 (stereo unspecified),-120.6
15,CCCn1cc(NC(=O)c2ccncc2)ccc1=O,-98.41
16,CC(C)Oc1ncccc1CNC(=O)C1CCCN(C(=O)C2CC2)C1 (stereo unspecified),-154.7
17,CCn1cc(CN2CCC(c3[nH]ncc3S(C)(=O)=O)C2)cn1 (stereo unspecified),-50.8
18,COc1ccc(C(NCc2cccc(O)c2)C2CC2)cc1 (stereo unspecified),83.32
19,Cc1ccc(C(CNCc2cccn2C)N2CCOCC2)s1 (stereo unspecified),-42.34
20,COc1ccc(CCNCc2ccco2)cc1OC,3.158
21,Cc1cc(C[C@@H]2COC[C@@H]2NC(=O)Cn2c(=O)oc3ccccc32)on1,-110.9
22,CN(C)CCN1CCO[C@H]2CN(Cc3ccccn3)C[C@H]21.O=C(O)C(F)(F)F.O=C(O)C(F)(F)F.O=C(O)C(F)(F)F.O=C(O)C(F)(F)F,8.318
23,Cc1noc(C)c1CS(=O)(=O)CC(=O)N1CCc2sccc2C1,-29.06
24,Cc1ccc(CN(C)C(=O)CCNS(=O)(=O)c2cccnc2)cc1,36.55

row,Compound,Percent Effect [%]
1,COC(=O)CN(C)Cc1cc(Br)cs1,-75.79
2,NCC(=O)N1CCC(c2cncc(Oc3cccnc3)n2)CC1,-100.1
3,Fc1ccc(CN2CCCC3(COCCN(Cc4c[nH]nn4)C3)C2)cc1.O=C(O)C(F)(F)F.O=C(O)C(F)(F)F (stereo unspecified),61.69
4,COc1ccc(CN2CCCC2c2cccc(F)c2)c(OC)c1OC (stereo unspecified),58.64
5,O=C(CCn1cccc1)N1CCc2[nH]nc(COc3ccccc3)c2C1,-21.18
6,Cc1cnn(CC2CN(Cc3nnc(C4CC4)n3C)CCO2)c1 (stereo unspecified),-158.8
7,COC(C)(C)C(=O)NCC1CCN(Cc2cc3ccccc3[nH]2)C1 (stereo unspecified),-53.37
8,CO[C@H]1CN(C(=O)OC(C)(C)C)CC1NCc1cc[nH]c1 (stereo partly specified),-107.9
9,Cc1nn(C)c(N2CCOCC2)c1CNCc1cccnc1,-102.1
10,COCCC1COC2(CCN(C(=O)c3cccnc3)CC2)C1.O=C(O)C(F)(F)F (stereo unspecified),-117.3
11,Cc1cc(N(C)CC2COc3ccccc3O2)nc(N)n1 (stereo unspecified),46.69
12,CN1CCN(C[C@@H]2OC[C@H]3CN(Cc4cccc(F)c4)CC[C@H]32)CC1.O=C(O)C(F)(F)F.O=C(O)C(F)(F)F.O=C(O)C(F)(F)F,17.46
13,CSc1ccc(-c2nc(CN3CCNCC3C)c(C)o2)cc1 (stereo unspecified),34.18
14,CCN(Cc1ccncc1)C(=O)CCn1c(C)cc2ccccc21,55.24
15,CN(C)CCn1ccnc1C1CCCN(c2ncc(Cl)cc2F)C1 (stereo unspecified),35.69
16,Cn1cccc1C(=O)N1CCc2onc(Cn3cccn3)c2C1,-37.04
17,Cc1nn(C)c(C)c1-c1ccnc(N(C)Cc2noc(C(C)C)n2)n1,-30.97
18,Fc1ccc(OCCCNC2=NCCCN2)cc1.I,2.763
19,Cc1nc(CN2CCCC(NCc3nc4ccccc4s3)C2)no1 (stereo unspecified),-31.98
20,Cc1noc(C)c1CN1CCCCC1CCc1ccc(O)cc1 (stereo unspecified),50.08
21,CN1Cc2cc(F)ccc2N(CC(O)C(F)(F)F)CCC1=O (stereo unspecified),13.79
22,Cc1nc(CCN)cc(N(C)Cc2nc3ccc(F)cc3[nH]2)n1,-113.9
23,CN(CC(=O)Nc1cccc(F)c1)Cc1nc(N)nc(N(C)C)n1,-117.7
24,Cc1nn2c(-c3cnn(C)c3)nnc2s1,-96.58
